According to PubChem BioAssay (Tox21):
Results filed as inconclusive are left out. The source made the active and inactive calls. Calls come from the whole dose curve; as a rule, active = well fitted curve in the direction sought with a large enough effect in the repeat runs; inconclusive = weak or mixed curves; inactive = no such curve, though single readings can be large; an effect the other way counts as inactive or inconclusive.

Columns and labels:
[1] = A CellTox Green Cytotoxicity Assay to monitor cytotoxicity in HEK293 cells - 40 hour (AID 1224871); settings: CellTox Green fluorescence; series mostly up to 76.8 µM; note: nearly all actives have a fitted effect of over 45% in size
Outline: (§1)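 Each value comes from one timepoint of a single continuous run in which HEK293 cells with CellTox Green were exposed to compound for up to 40 h at 37 C, dye fluorescence rising with cell death.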

[2] = qHTS RealTime-Glo MT Cell Viability Assay in HEK293 cells - 16 hour (AID 1224872); settings: RealTime-Glo luminescence; series mostly up to 76.8 µM; note: top concentration of the series differs between compounds; nearly all actives have a fitted effect of over 50% in size
Outline: (§2)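 Homogeneous bioluminescent viability format in HEK293 cells (600 cells/well). Following 5 h at 37 C/5% CO2, 23 nL compound was pintooled; the signal was measured repeatedly during 40 h incubation.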

[3] = qHTS RealTime-Glo MT Cell Viability Assay in HepG2 cells - 8 hour (AID 1224873); settings: RealTime-Glo luminescence; series mostly up to 76.8 µM; note: nearly all actives have a fitted effect of over 55% in size
Outline: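 HepG2 cells mixed with RealTime-Glo MT reagents (NanoLuc plus cell-permeant prosubstrate) were seeded at 600 cells/well, incubated 5 h at 37 C/5% CO2, then pinned with compounds in DMSO; nonlytic luminescence tracked viability during 40 h treatment.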

[4] = qHTS RealTime-Glo MT Cell Viability Assay in HEK293 cells - 40 hour (AID 1224874); settings: RealTime-Glo luminescence; max response: active compounds read low; note: nearly all actives have a fitted effect of over 50% in size
Outline: (§3)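 qHTS format; HEK293 cells with NanoLuc/prosubstrate reagent, 37 C/5% CO2 for 5 h pre-dosing; compounds 23 nL in DMSO; luminescence at each time point reflects viable cells.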

[5] = A CellTox Green Cytotoxicity Assay to monitor cytotoxicity in HEK293 cells - 24 hour (AID 1224875); settings: CellTox Green fluorescence; series mostly up to 76.8 µM; note: nearly all actives have a fitted effect of over 45% in size
Outline: as §1

[6] = A CellTox Green Cytotoxicity Assay to monitor cytotoxicity in HepG2 cells - 16 hour (AID 1224876); settings: CellTox Green fluorescence; series mostly up to 76.8 µM; note: nearly all actives have a fitted effect of over 45% in size
Outline: (§4)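 Continuous culture of HepG2 cells with a membrane-impermeant DNA dye; rising fluorescence marks dead cells. Compound exposure lasted up to 40 h at 37 C, with reads every 8 h from 0 h.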

[7] = A CellTox Green Cytotoxicity Assay to monitor cytotoxicity in HepG2 cells - 24 hour (AID 1224878); settings: CellTox Green fluorescence; series mostly up to 76.8 µM; note: nearly all actives have a fitted effect of over 45% in size
Outline: as §4

[8] = A CellTox Green Cytotoxicity Assay to monitor cytotoxicity in HepG2 cells - 40 hour (AID 1224879); settings: CellTox Green fluorescence; series mostly up to 76.8 µM; note: nearly all actives have a fitted effect of over 40% in size
Outline: as §4

[9] = qHTS RealTime-Glo MT Cell Viability Assay in HEK293 cells - 0 hour (AID 1224880); settings: RealTime-Glo luminescence; series mostly up to 76.8 µM
Outline: as §3

[10] = A CellTox Green Cytotoxicity Assay to monitor cytotoxicity in HEK293 cells - 32 hour (AID 1224881); settings: CellTox Green fluorescence; series mostly up to 76.8 µM; note: nearly all actives have a fitted effect of over 40% in size
Outline: as §1

[11] = A CellTox Green Cytotoxicity Assay to monitor cytotoxicity in HepG2 cells - 0 hour (AID 1224882); settings: CellTox Green fluorescence; series mostly up to 76.8 µM; note: nearly all actives have a fitted effect of over 35% in size
Outline: as §4

[12] = A CellTox Green Cytotoxicity Assay to monitor cytotoxicity in HepG2 cells - 32 hour (AID 1224883); settings: CellTox Green fluorescence; series mostly up to 76.8 µM; note: nearly all actives have a fitted effect of over 50% in size
Outline: as §4

[13] = A CellTox Green Cytotoxicity Assay to monitor cytotoxicity in HEK293 cells - 8 hour (AID 1224884); settings: CellTox Green fluorescence; series mostly up to 76.8 µM; note: nearly all actives have a fitted effect of over 35% in size
Outline: as §1

[14] = qHTS RealTime-Glo MT Cell Viability Assay in HepG2 cells - 16 hour (AID 1224885); settings: RealTime-Glo luminescence; series mostly up to 76.8 µM; note: nearly all actives have a fitted effect of over 50% in size
Outline: (§5)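 Cell number in HepG2 cultures estimated from NanoLuc luminescence generated by metabolic reduction of a prosubstrate by living cells. The homogeneous, nonlytic format allowed repeated reads at 0, 8, 16, 24, 32 and 40 h of compound exposure.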

[15] = qHTS RealTime-Glo MT Cell Viability Assay in HEK293 cells - 24 hour (AID 1224886); settings: RealTime-Glo luminescence; series mostly up to 76.8 µM
Outline: as §2

[16] = qHTS RealTime-Glo MT Cell Viability Assay in HEK293 cells - 8 hour (AID 1224887); settings: RealTime-Glo luminescence; series mostly up to 76.8 µM
Outline: as §3

[17] = qHTS RealTime-Glo MT Cell Viability Assay in HepG2 cells - 0 hour (AID 1224889); settings: RealTime-Glo luminescence; series mostly up to 76.8 µM; note: nearly all actives have a fitted effect of over 50% in size
Outline: as §5

[18] = qHTS RealTime-Glo MT Cell Viability Assay in HepG2 cells - 32 hour (AID 1224877); settings: RealTime-Glo luminescence; series mostly up to 76.8 µM; note: nearly all actives have a fitted effect of over 55% in size
Outline: as §5

[19] = A CellTox Green Cytotoxicity Assay to monitor cytotoxicity in HEK293 cells - 16 hour (AID 1224888); settings: CellTox Green fluorescence; series mostly up to 76.8 µM; note: nearly all actives have a fitted effect of over 35% in size
Outline: as §1

[20] = A CellTox Green Cytotoxicity Assay to monitor cytotoxicity in HepG2 cells - 8 hour (AID 1224890); settings: CellTox Green fluorescence; series mostly up to 76.8 µM; note: nearly all actives have a fitted effect of over 45% in size
Outline: as §4
% is set by controls: 0 for no effect and ±100 for the full control effect.

N#CCN(CC#N)CCN(CC#N)CC#N
inactive: Potency [1] | Potency [2] | outcome [3] | max response [4] 4.6% | Potency [5] | Potency [6] | Potency [7] | Potency [8] | outcome [9] | Potency [10] | Potency [11] | Potency [12] | Potency [13] | outcome [14] | Potency [15] | Potency [16] | Potency [17]

COCCOC(=O)CC#N
inactive: Potency [1] | Potency [2] | outcome [3] | max response [4] 1.9% | Potency [5] | Potency [6] | Potency [18] | Potency [8] | outcome [9] | Potency [10] | Potency [11] | Potency [12] | Potency [13] | outcome [14] | Potency [19] | Potency [17] | Potency [20]

CCCCc1ccc2cccc(S(=O)(=O)O)c2c1
inactive: Potency [1] | Potency [2] | outcome [3] | max response [4] 3.37% | Potency [5] | Potency [6] | Potency [18] | outcome [9] | Potency [10] | Potency [11] | Potency [13] | outcome [14] | Potency [15] | Potency [16] | Potency [17] | Potency [20]

Nc1[nH]c(=O)ncc1F
inactive: Potency [1] | Potency [2] | outcome [3] | max response [4] 0.113% | Potency [5] | Potency [6] | Potency [7] | Potency [8] | outcome [9] | Potency [10] | Potency [11] | Potency [12] | outcome [14] | Potency [15] | Potency [16] | Potency [19] | Potency [17] | Potency [20]

N#CCc1ccccc1[N+](=O)[O-]
inactive: Potency [1] | Potency [2] | outcome [3] | max response [4] 9.34% | Potency [5] | Potency [6] | Potency [18] | Potency [8] | outcome [9] | Potency [10] | Potency [11] | Potency [12] | Potency [13] | outcome [14] | Potency [15] | Potency [16] | Potency [19] | Potency [17] | Potency [20]

COC(=O)CCCC(=O)O
inactive: Potency [1] | Potency [2] | outcome [3] | max response [4] 10.9% | Potency [5] | Potency [6] | Potency [18] | Potency [7] | Potency [8] | outcome [9] | Potency [10] | Potency [11] | outcome [14] | Potency [15] | Potency [19] | Potency [17] | Potency [20]

Cc1ccc(Nc2ccc(O)c3c2C(=O)c2ccccc2C3=O)cc1
inactive: Potency [1] | Potency [2] | outcome [3] | max response [4] 7.86% | Potency [5] | Potency [6] | Potency [18] | Potency [8] | outcome [9] | Potency [10] | Potency [11] | Potency [12] | Potency [13] | outcome [14] | Potency [15] | Potency [16] | Potency [19] | Potency [17]

NS(=O)(=O)c1cc2c(cc1Cl)NC(CSCc1ccccc1)=NS2(=O)=O
inactive: Potency [1] | Potency [2] | outcome [3] | max response [4] -0.803% | Potency [5] | Potency [6] | Potency [18] | Potency [8] | outcome [9] | Potency [10] | Potency [11] | Potency [12] | outcome [14] | Potency [15] | Potency [16] | Potency [19] | Potency [17]

CN(C)C(=O)Nc1ccccc1
inactive: Potency [1] | Potency [2] | outcome [3] | max response [4] 1.06% | Potency [5] | Potency [6] | Potency [18] | Potency [8] | outcome [9] | Potency [10] | Potency [11] | Potency [12] | outcome [14] | Potency [16] | Potency [19] | Potency [17] | Potency [20]

NC(N)=NS(=O)(=O)c1ccc(N)cc1
inactive: Potency [1] | Potency [2] | outcome [3] | max response [4] -4.08% | Potency [5] | Potency [6] | Potency [7] | Potency [8] | outcome [9] | Potency [10] | Potency [11] | Potency [12] | Potency [13] | outcome [14] | Potency [15] | Potency [16] | Potency [17] | Potency [20]

CC(C)c1ccc2oc3nc(N)c(C(=O)O)cc3c(=O)c2c1
inactive: Potency [1] | Potency [2] | outcome [3] | max response [4] 13% | Potency [5] | Potency [6] | Potency [7] | Potency [8] | outcome [9] | Potency [10] | Potency [11] | Potency [12] | Potency [13] | outcome [14] | Potency [15] | Potency [16] | Potency [19] | Potency [17] | Potency [20]
